From PubChem
Hits are enriched below; roughly 6.2% of the tested compounds scored in any of these assays.
NTR1 agonist: agonists of human NTR1, primary screen, imaging, U2OS cells, beta-arrestin-GFP, high content; Neurotensin receptor type 1 (Homo sapiens), P30989; NTR1-U2OS beta-arrestin-GFP spot imaging, agonist mode; activation, % at 20 µM; actives 0.17% (n = 330,000);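 active = activation at or above 40% of the spot to cytoplasm intensity ratio, with at least 20 cells analyzed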
AHR act: AHR activators, primary screen, cell-based, luminescence, luciferase reporter, human | activation, % at 5 µM | Aryl hydrocarbon receptor (Homo sapiens), P35869 | actives 2.5% (n = 320,000) | AHR-responsive luciferase reporter cells; in the data active = activation above about 47%
Mot1-301 SUMO: yeast Mot1-301 growth rescue at high temperature, primary screen, SUMOylation pathway inhibitor project, S. cerevisiae, ATP luminescence, 38.5C; S. cerevisiae Mot1-301 growth rescue; percent above DMSO median, 100 means doubled; growth rescue, % at 18.8 µM; actives 1% (n = 320,000); AID 2716, 2010;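 active = every valid replicate shows activation above 250% relative to neutral control wells; inactive = the rest, any valid replicate at or below 250%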
GRIN3A LBD mod: binders of NR3A ligand-binding domain, primary screen, biophysical, differential scanning fluorimetry, uHTS. Glutamate receptor ionotropic, NMDA 3A (GRIN3A) ligand-binding domain. NR3A LBD differential scanning fluorimetry, Tm shift; 0% = protein alone, 100% = glycine-bound protein. Tm shift relative to glycine control, % at 25 µM. actives 2.5% (n = 340,000);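 active = melting temperature shift of at least 10% of the positive control shift, at one fixed dose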
H9c2 protect: cardioprotection against H2O2-induced cell death, primary screen, uHTS, H9c2 cells, ATPLite luminescence. protection from H2O2 cell death, % at 20 µM. H9c2 cardiomyocytes, H2O2 injury protection, 2 h. actives 0.63% (n = 360,000);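 active = compounds giving at least 50% protection of heart cells from peroxide-induced death in the single-dose screen, raw or plate-pattern-corrected value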
AI-2 QS modul: Vibrio harveyi AI-2 quorum sensing modulators, primary screen, JMH597 strain, luminescence/OD600 ratio | Vibrio harveyi JMH597 AI-2 luminescence/OD600 ratio, 9 h; active compounds read low; strain lacks LuxN and CqsS sensors; 0 = neutral-control median | activity change, % at 7.5 µM | actives 0.4% (n = 300,000) | AID 2094, 2009; in the data active = activity change below about -75%, passing the limit was not always enough;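 also: luminescence divided by OD600 gain over 9 h not by final OD600 alone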
Of the large screens only hits and unclear results are named; the others gave an inactive call.

COc1ccc(C)cc1-n1c(SCC(=O)NCC2CCCO2)nc2c([nH]c3ccccc32)c1=O (stereo not given)	AHR act 67.2
O=C(CNC(=O)c1nc[nH]c1C(=O)N1CCc2ccccc2C1)OCc1ccccc1	H9c2 protect 104.8
COc1ccc(CCn2c(=N)c(C(=O)NCCN3CCOCC3)cc3c(=O)n4cccc(C)c4nc32)cc1OC	H9c2 protect 61
COc1ccc(NC(=O)Nc2cccc(OC)c2)cc1	GRIN3A LBD mod 25
COc1ccc(CCNc2nc(-c3sc(C)nc3C)cs2)cc1OC	AHR act 52
O=C(Oc1ccccc1)c1cc(O)c(O)c(O)c1	H9c2 protect 75 (no result: NTR1 agonist, AHR act, Mot1-301 SUMO, GRIN3A LBD mod, AI-2 QS modul)
O=C(OCCN=C1NS(=O)(=O)c2ccccc21)C1CC(=O)N(c2ccc(Cl)cc2)C1 (stereo not given)	GRIN3A LBD mod 24
COc1ccc2oc(C(=O)NC3CCCCC3)c(C)c2c1	none
O=C(N/N=C/c1cccc([N+](=O)[O-])c1)c1cc(-c2ccccc2)nc2ccccc12	none
CCC(=O)Nc1ccc(/C(C)=N/NC(=O)c2c(-c3ccccc3Cl)noc2C)cc1	GRIN3A LBD mod 11.5
COc1ccc(CCNC(=O)c2ccc3c(c2)N(Cc2ccc(F)cc2)CCS3)c(OC)c1	none
CC(C)c1ccc(S(=O)(=O)NC2CCS(=O)(=O)C2)cc1 (stereo not given)	none
O=C(Cn1cc([N+](=O)[O-])cn1)NCCc1nc2ccccc2[nH]1	none
Cc1cc2nc(-c3ccc(SCC(=O)N4CCc5ccccc54)nc3)[nH]c2cc1C	GRIN3A LBD mod 25
Cc1ccc(Nc2nc(=O)c3cccnc3s2)cc1	AHR act 69 (no result: GRIN3A LBD mod)
O=C(Nc1ccc(Cl)cc1)C1Cc2c(-c3cccc(F)c3)ccnc2O1 (stereo not given)	none (no result: NTR1 agonist, AHR act, Mot1-301 SUMO, GRIN3A LBD mod, AI-2 QS modul)
COc1ccc(Nc2nc(N3CCCC3)c3ccccc3n2)cc1	AHR act 50
CC(=O)c1sc(Nc2nc3cc4c(cc3s2)OCO4)nc1C	none (no result: NTR1 agonist, AHR act, Mot1-301 SUMO)
Cc1cc(C)c2c(=O)n3c(nc2c1)C(C)NC(=O)c1cccnc1-3 (stereo not given)	none (no result: NTR1 agonist, AHR act, Mot1-301 SUMO, GRIN3A LBD mod, AI-2 QS modul)
Cc1nc(NC(=O)c2ccccc2)sc1-c1csc(Nc2ccc(C(=O)O)cc2)n1	none (no result: NTR1 agonist, AHR act, Mot1-301 SUMO)
CCN(C(=O)COC(=O)c1ccccc1NCCO)c1cccc2ccccc12	none
COc1ccc(-c2cccc(-c3cc(=O)oc4ccc(C(C)(C)C)cc34)c2)cc1	none (no result: AHR act, Mot1-301 SUMO, AI-2 QS modul)
COCc1cccc(-c2csc(C(O)c3ccccc3)n2)c1 (stereo not given)	none (no result: NTR1 agonist, AHR act, Mot1-301 SUMO, GRIN3A LBD mod, AI-2 QS modul)
Cc1cc(C)c(S(=O)(=O)N(C)CC(=O)N2CCCC2)c(C)c1	none (no result: NTR1 agonist, AHR act, Mot1-301 SUMO, GRIN3A LBD mod, AI-2 QS modul)
CCCCCCc1cc2cc(S(=O)(=O)c3ccc(Cl)cc3)c(=O)oc2cc1O	GRIN3A LBD mod 106
COc1ccc(NS(=O)(=O)c2ccc3c(c2)NC(=O)CO3)cc1	AI-2 QS modul -81
O=C(NC[C@@H]1CC[C@@H](Cc2ccc(-c3ccccc3)cc2)O1)Nc1ccc(Br)cc1	GRIN3A LBD mod 24 (no result: AHR act, Mot1-301 SUMO, AI-2 QS modul)
CC(CCN1CCC(CN2C(=O)C(=O)NC[C@@H]2Cc2ccccc2)CC1)c1ccccc1 (stereo not given in full)	none (no result: NTR1 agonist, AHR act, Mot1-301 SUMO, AI-2 QS modul)
O=C(COc1ccccc1/C=C1\SC(=S)NC1=O)Nc1ccc(F)cc1	GRIN3A LBD mod 13.7 (no result: AI-2 QS modul)
CN(CC(=O)Nc1ccc(F)c(F)c1F)C(=O)C1CCCC1	none (no result: Mot1-301 SUMO, AI-2 QS modul)
O=C(N/N=C/c1cccs1)c1ccc(NC(=O)c2ccccc2Cl)cc1	GRIN3A LBD mod 18
COC(=O)/C=C/c1ccc(OC(=O)OC)c(OC(=O)OC)c1	H9c2 protect 62 (no result: NTR1 agonist)
CCOC(=O)NC1(NC(C)C)Oc2ccccc2O1	none
COc1ccccc1C(=O)NC(=S)Nc1ccc(NC(=O)c2cccs2)cc1	GRIN3A LBD mod 30
O=C(N/N=C/c1ccccn1)c1cc(-c2ccncc2)nc2ccccc12	H9c2 protect 77
Cc1cc(=O)oc2cc(OC(C)C(=O)NC3(C#N)CCCCC3)ccc12 (stereo not given)	none (no result: AI-2 QS modul)
CC(=O)Nc1nc(C)c(-c2csc(Nc3cccc(C(C)=O)c3)n2)s1	AHR act 56.6, H9c2 protect 65.6
